# Compounds with a hit are over-represented: about 2.5% of the library has one in this group of screens.
# MEKK3 PB1 HTS: raises or lowers MEK5 binding to the human MEKK3 PB1 domain | binding response (% of control), % at 10 µM | bead-based flow cytometry, Alexa488-MEK5 binding to MEKK3; actives lie on both sides; 0 = blocked by unlabeled MEK5, 100 = vehicle | AID 1529 | actives 1.4% (n = 290,000);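 active = binding response more than 3 SD above or below the average of its plate-row segment, actives on both sides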;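 note: Alexa488 bead fluorescence after subtracting the streptavidin-only scavenger bead signal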
# GRK2 aptamer HTS: blocks RNA aptamer binding to human GRK2 | P25098 | bead flow cytometry, FAM-aptamer displacement from GRK2 | inhibition of aptamer binding, % at 10 µM | actives 0.59% (n = 330,000);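 active = inhibition of aptamer binding above 40%, roughly 3 SD of noise, on plates passing a quality check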;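 note: median bead fluorescence of bound FAM aptamer so fluorescent compounds give negative values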
# Target sequence (P25098 whole entry, looked up): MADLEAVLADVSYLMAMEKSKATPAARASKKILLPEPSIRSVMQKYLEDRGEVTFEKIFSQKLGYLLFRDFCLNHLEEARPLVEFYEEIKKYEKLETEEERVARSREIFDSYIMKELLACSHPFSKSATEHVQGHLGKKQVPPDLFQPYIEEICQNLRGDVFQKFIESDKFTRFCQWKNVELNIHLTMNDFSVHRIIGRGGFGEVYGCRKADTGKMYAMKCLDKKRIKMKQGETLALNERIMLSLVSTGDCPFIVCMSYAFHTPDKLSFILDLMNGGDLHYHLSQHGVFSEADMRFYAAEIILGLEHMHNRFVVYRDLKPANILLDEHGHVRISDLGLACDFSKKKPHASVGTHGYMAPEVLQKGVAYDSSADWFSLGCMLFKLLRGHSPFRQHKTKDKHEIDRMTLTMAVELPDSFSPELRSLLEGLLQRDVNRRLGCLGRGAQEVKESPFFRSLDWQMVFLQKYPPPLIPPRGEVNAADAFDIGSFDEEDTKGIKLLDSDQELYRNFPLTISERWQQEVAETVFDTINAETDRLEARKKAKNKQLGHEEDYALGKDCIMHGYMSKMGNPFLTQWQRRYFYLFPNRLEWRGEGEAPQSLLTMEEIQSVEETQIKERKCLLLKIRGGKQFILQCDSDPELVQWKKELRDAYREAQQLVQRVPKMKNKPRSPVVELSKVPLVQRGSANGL
# MEKK2wt PB1 HTS: raises or lowers MEK5 binding to wildtype human MEKK2 PB1 domain; bead flow cytometry, Alexa488-MEK5 binding to MEKK2 WT; actives lie on both sides; actives 1.1% (n = 290,000); Q9Y2U5; binding response (% of control), % at 10 µM; in the data active = binding response below about 67% or above about 130%
# MEKK2mut PB1 HTS: signal of MEK5 binding to mutant human MEKK2 PB1 domain; bead flow cytometry, Alexa488-MEK5 binding to MEKK2 mutant; percent response, % at 10 µM; actives 0.35% (n = 290,000); in the data active = percent response above about 24%, passing the limit was not always enough
# MEKK2wt confirm: raises or lowers MEK5 binding to wildtype human MEKK2, retest; bead flow cytometry, Alexa488-MEK5 binding to MEKK2 WT; actives lie on both sides; actives 2.4% (n = 5,900); shares compounds with MEKK3 PB1 HTS; AID 1892; binding response (% of control), % at 10 µM; in the data active = binding response below about 16% or above about 210%; inactive = in between
# MEKK2mut-MEK5: signal of MEK5 binding to mutant human MEKK2, retest; percent response, % at 10 µM; bead flow cytometry, Alexa488-MEK5 binding to MEKK2 mutant; shares compounds with MEKK3 PB1 HTS; actives 2% (n = 5,900); in the data active = percent response mostly above about 71%, no sharp cut-off; inactive = mostly below about 38%;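 note: higher means compound restores mutant binding toward wildtype level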
# MEKK3-MEK5 inh: MEKK3-MEK5 PB1 inhibition, single concentration confirmation. actives 1.8% (n = 5,900). AID 1894. binding response (% of control), % at 10 µM. shares compounds with MEKK3 PB1 HTS. bead flow cytometry, Alexa488-MEK5 binding to MEKK3; hits give low values;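 active = binding response below 72% of control, or above a set upper limit, though filed actives all read lower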;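 note: 100% = DMSO only wells and 0% = binding blocked by excess unlabeled MEK5; lower values mean stronger disruption of MEK5 binding to MEKK3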
# Numbers without * were called inactive; . = no result shown; [ ] = remark or other dose.
SMILES,MEKK3 PB1 HTS,GRK2 aptamer HTS,MEKK2wt PB1 HTS,MEKK2mut PB1 HTS,MEKK2wt confirm,MEKK2mut-MEK5,MEKK3-MEK5 inh
O=C(CCc1nc(-c2ccccc2)no1)NCc1cccnc1,100,0,100,4,.,.,.
C/C(=N\N=C\c1ccc(N(C)C)cc1)c1cccc([N+](=O)[O-])c1,73*[inhibitor],1,99,-1,104,11,108
CCSC1=NCCN1S(=O)(=O)c1ccc(Cl)cc1,109,2,100,-12,.,.,.
CC1Cc2ccccc2N1C(=O)Cc1cccs1 (stereo not drawn),98,0,94,7,.,.,.
CN(C)CCCN(C(=O)c1ccco1)c1nc(-c2ccc(Cl)cc2)cs1,100,0,138,8,.,.,.
Cn1c(NCC(O)c2ccccc2)nc2c1c(=O)n(Cc1ccc(Cl)c(Cl)c1)c(=O)n2C (stereo not drawn),97,0,96,-7,.,.,.
CCOC(=O)C1CCN(S(=O)(=O)c2ccc(-c3ccccn3)s2)CC1,130*,1,129,25,99,-3,101
COc1cccc(CNc2ccccn2)c1O,97,0,100,2,.,.,.
COc1cccc(-n2c(=O)c3ccccc3n(CC(=O)NCC3CCCO3)c2=O)c1 (stereo not drawn),100,4,99,-5,.,.,.
COc1ccc(C2=C/C(=C/c3cccnc3)C(=O)O2)cc1OC,97,0,96,-2,.,.,.
Cc1nn(-c2ccc(F)cc2)c2sc(C(=O)O)cc12,2.0*[inhibitor],0,-1.0*[inhibitor],-29,93,-5,99
CCOc1cccc2sc(N(CCCN(C)C)C(=O)c3ccc(S(=O)(=O)N4CCc5ccccc5C4)cc3)nc12,113,0,200*,49*,305*,126*,116
COc1ccc(/C=C2\SC(=S)N(CC3CCCO3)C2=O)cc1 (stereo not drawn),92,.,89,-12,.,.,.
O=C1CC(c2cccc(Cl)c2)c2cc3c(cc2N1)CCC3 (stereo not drawn),2.0*[inhibitor],0,-2.0*[inhibitor],-27,88,-6,95
O=C(COc1ccc(Cl)cc1)Nc1ccc2c(c1)CCC2,75*[inhibitor],3,100,-1,98,-4,96
CCOc1cc(N2CCOCC2)c(OCC)cc1NC(=O)CN1C(=O)NC2(CCc3ccccc32)C1=O (stereo not drawn),102,0,104,4,.,.,.
CCN1CCN(C(c2ccccc2)c2nnnn2Cc2ccccc2)CC1 (stereo not drawn),144*,0,139*,9,114,17,108
O=S(=O)(c1ccc2c(c1)OCCO2)N1CCN(c2cccc(Cl)c2)CC1,81*[inhibitor],3,87,-17,98,-8,101
CCCn1c(=NC(=O)c2ccco2)c(C(=O)OCC)cc2c(=O)n3ccccc3nc21,2.0*[inhibitor],0,-2.0*[inhibitor],-26,93,-14,93
Cc1cc(C(=O)COC(=O)c2nccnc2N)c(C)n1C,109,2,103,-2,.,.,.
O=C(CS(=O)(=O)c1ccccc1)Nc1nnc(C(F)(F)F)s1,100,2,96,1,.,.,.
O=C(O)C1CCCN(S(=O)(=O)c2ccc(Br)cc2)C1 (stereo not drawn),11*[inhibitor],1,18*[inhibitor],-55,101,2,101
CCCCCCCCCCOC(=O)Cn1c(COc2ccccc2)[n+](C)c2ccccc21,113,0,226*,61*,230*,84*,114
Cc1ccc(S(=O)(=O)N2C=CC(C(F)(F)F)=NCC2)cc1,1.0*[inhibitor],0,1.0*[inhibitor],-21,97,-6,97

# Screening results from PubChem.
